Active and inactive are the calls of the source.
Legend:
[1] = system: Plasmodium falciparum Sir2 (PF13_0152, Sir2A); assay: Plasmodium falciparum Sir2A binding compounds – biochemical, small-molecule microarray, 635 nm fluorescence, primary screen (AID 1098); details: fluorescence 635 nm, higher = more signal;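 also: score merges spot fluorescence intensity with its signal-to-noise ratio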
[2] = probe aDKK1 binding to arrayed compounds – biochemical, biotinylated probe, 635/667 nm fluorescence, primary screen (AID 1099); details: small-molecule microarray, higher = more signal;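 also: score merges 667nm spot fluorescence with signal to noise across triplicate slides; reference of the scale not given here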
[3] = probe aCHRDL2 binding to arrayed compounds – biochemical, biotinylated probe, 635/667 nm fluorescence, primary screen (AID 1100); details: small-molecule microarray, higher = more signal
[4] = change in splice reporter luminescence, either direction, cell-based, HEK293, spliceosome inhibition project, primary screen (AID 1101); details: HEK293 splicing luciferase reporter, 24 h, higher = more signal, called active from +8 up or from −8 down;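 also: HEK293 cells carrying a splicing-competent luciferase reporter gene; test concentration not given here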
[5] = molecular target: Fibroblast growth factor 10 (Homo sapiens) (UniProt O15520); assay: compounds binding fibroblast growth factor 10 – biochemical, small-molecule microarray, 635 nm fluorescence, primary screen (AID 1102); details: FGF10 binding, fluorescence 635 nm, higher = more signal
Chain of Fibroblast growth factor 10 (Homo sapiens) (O15520 whole entry, looked up): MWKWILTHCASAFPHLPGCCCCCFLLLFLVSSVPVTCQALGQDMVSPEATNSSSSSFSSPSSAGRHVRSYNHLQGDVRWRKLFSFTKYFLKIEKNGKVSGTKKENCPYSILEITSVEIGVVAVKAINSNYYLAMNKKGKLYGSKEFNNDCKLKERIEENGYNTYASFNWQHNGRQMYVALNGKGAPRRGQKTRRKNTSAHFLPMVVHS

[6] = system: glycogen synthase kinase-3 (GSK3A per assay name; protocol says GSK3B); assay: compounds binding glycogen synthase kinase-3 – biochemical, small-molecule microarray, 635 nm fluorescence, GSK3A, primary screen (AID 1103); details: fluorescence 635 nm, higher = more signal; also: the record names both GSK3A and GSK3B
[7] = molecular target: Epidermal growth factor receptor (Homo sapiens) (UniProt P00533); assay: compounds binding epidermal growth factor receptor – biochemical, small-molecule microarray, 635 nm fluorescence, primary screen (AID 1104); details: EGFR binding, higher = more signal;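 also: score merges 667 nm emission intensity with spot signal to noise over triplicate slides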
Chain of Epidermal growth factor receptor (Homo sapiens) (P00533 whole entry, looked up): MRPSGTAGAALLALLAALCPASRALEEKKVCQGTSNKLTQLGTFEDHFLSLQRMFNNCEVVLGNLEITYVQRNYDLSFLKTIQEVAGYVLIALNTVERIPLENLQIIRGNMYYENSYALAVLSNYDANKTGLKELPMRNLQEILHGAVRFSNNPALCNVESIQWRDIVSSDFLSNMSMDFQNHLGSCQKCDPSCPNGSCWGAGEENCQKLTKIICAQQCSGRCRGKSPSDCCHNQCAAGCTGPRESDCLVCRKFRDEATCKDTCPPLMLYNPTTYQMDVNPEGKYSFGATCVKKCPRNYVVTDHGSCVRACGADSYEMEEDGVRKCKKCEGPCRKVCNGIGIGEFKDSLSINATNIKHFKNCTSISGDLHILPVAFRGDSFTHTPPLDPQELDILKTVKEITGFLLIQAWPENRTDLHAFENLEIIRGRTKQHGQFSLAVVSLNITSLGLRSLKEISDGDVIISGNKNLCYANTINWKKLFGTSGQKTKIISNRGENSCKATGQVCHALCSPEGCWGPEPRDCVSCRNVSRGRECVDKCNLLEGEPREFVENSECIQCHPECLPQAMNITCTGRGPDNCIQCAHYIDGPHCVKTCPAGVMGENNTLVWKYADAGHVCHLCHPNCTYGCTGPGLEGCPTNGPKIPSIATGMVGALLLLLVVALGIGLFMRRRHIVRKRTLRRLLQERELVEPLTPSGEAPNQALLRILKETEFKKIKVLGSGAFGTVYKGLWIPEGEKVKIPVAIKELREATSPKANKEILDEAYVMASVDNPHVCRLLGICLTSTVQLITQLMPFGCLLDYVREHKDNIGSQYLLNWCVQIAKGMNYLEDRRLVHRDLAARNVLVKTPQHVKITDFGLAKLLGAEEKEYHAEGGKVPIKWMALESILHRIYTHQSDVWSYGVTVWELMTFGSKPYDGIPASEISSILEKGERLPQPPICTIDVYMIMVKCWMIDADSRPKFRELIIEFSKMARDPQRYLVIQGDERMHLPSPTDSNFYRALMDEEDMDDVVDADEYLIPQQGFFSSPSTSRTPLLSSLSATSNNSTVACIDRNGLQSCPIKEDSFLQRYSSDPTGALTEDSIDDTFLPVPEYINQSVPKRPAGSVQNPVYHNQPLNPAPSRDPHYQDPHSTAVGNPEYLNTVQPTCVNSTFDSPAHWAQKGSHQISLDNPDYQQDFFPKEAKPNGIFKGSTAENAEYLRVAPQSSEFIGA

[8] = molecular target: Follistatin-related protein 3 (Homo sapiens) (UniProt O95633); assay: compounds binding follistatin-related protein 3 – biochemical, small-molecule microarray, 635 nm fluorescence, primary screen (AID 1105); details: FSTL3 binding, higher = more signal;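 also: score merges emission near 667 nm and signal to noise per printed spot across three slides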
Chain of Follistatin-related protein 3 (Homo sapiens) (O95633 whole entry, looked up): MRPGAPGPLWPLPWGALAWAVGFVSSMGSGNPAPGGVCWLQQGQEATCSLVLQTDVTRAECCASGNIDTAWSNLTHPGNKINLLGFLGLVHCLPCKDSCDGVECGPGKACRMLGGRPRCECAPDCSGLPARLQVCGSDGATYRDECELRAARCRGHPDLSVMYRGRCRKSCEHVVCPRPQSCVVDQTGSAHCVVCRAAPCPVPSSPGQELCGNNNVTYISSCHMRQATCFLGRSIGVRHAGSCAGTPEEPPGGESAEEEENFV

[9] = molecular target: Dickkopf-related protein 1 (Homo sapiens) (UniProt O94907); assay: small molecules binding DKK1 protein – biochemical, small-molecule microarray, 635 nm fluorescence scan, primary screen (AID 1106); details: higher = more signal;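 also: score merges emission near 667 nm with signal to noise over three replicate slides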
Chain of Dickkopf-related protein 1 (Homo sapiens) (O94907 whole entry, looked up): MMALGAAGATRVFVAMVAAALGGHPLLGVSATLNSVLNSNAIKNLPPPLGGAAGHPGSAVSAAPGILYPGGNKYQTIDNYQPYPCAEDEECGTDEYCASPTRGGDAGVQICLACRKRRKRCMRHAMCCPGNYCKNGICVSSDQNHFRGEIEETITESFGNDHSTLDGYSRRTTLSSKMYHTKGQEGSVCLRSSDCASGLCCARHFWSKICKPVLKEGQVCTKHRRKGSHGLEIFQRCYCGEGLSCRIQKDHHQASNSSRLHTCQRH

[10] = system: Inhibin beta A chain (activin A); assay: small molecules binding activin A – biochemical, small-molecule microarray, 635 nm fluorescence scan, primary screen (AID 1107); details: INHBA, higher = more signal;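 also: mouse activin A protein probed at 4.33 µg/mL on printed slides; score merges bound-protein fluorescence near 667 nm with spot signal-to-noise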

## O=C1OCCC=C[C@H]2OC34C=CCN(Cc5ccccc5)C(=O)[C@H]3N(CCCCCCO)C(=O)[C@@H]4C12 (stereo not given in full)
[1]
  composite z-score: 1.61
[2]
  composite z-score: -0.189
[3]
  composite z-score: 0.33
[4]
  z-score: -0.205 (inactive)
[5]
  composite z-score: -1.26
[6]
  composite z-score: -0.578
[7]
  composite z-score: -0.83
[8]
  composite z-score: -0.435
[9]
  composite z-score: -1.38
[10]
  composite z-score: -0.597

## N#Cc1ccc(NN2C(C(O)c3ccc([N+](=O)[O-])cc3)C=CC3C(=O)N(c4ccccc4)C(=O)C32)cc1 (stereo not given)
[1]
  composite z-score: 1.29
[2]
  composite z-score: 0.829
[3]
  composite z-score: 1.08
[4]
  z-score: 2.23 (inactive)
[5]
  composite z-score: 0.626
[6]
  composite z-score: 0.751
[7]
  composite z-score: 0.0159
[8]
  composite z-score: 0.422
[9]
  composite z-score: -0.392
[10]
  composite z-score: 0.787

## Cc1cc(C)cc(N2C(=O)CS(=O)(=O)C2c2cccc([N+](=O)[O-])c2)c1 (stereo not given)
[1]
  composite z-score: 0.195
[2]
  composite z-score: 0.734
[3]
  composite z-score: 0.788
[4]
  z-score: -0.352 (inactive)
[5]
  composite z-score: 0.612
[6]
  composite z-score: 0.124
[7]
  composite z-score: 0.518
[8]
  composite z-score: 0.366
[9]
  composite z-score: 0.122
[10]
  composite z-score: 0.826

## O=C1N(CCS(=O)(=O)c2ccccc2)c2ccccc2C[C@@]12COC(c1ccc(OCCCO)cc1)=N2
[1]
  composite z-score: 1.51
[2]
  composite z-score: 0.957
[3]
  composite z-score: 1.12
[4]
  z-score: -0.651 (inactive)
[5]
  composite z-score: 0.805
[6]
  composite z-score: 1.32
[7]
  composite z-score: 0.432
[8]
  composite z-score: 1.32
[9]
  composite z-score: 0.763
[10]
  composite z-score: 1.18

## O=C1OCCC=C[C@H]2OC34C=CCN(Cc5ccccc5)C(=O)[C@H]3N(CCCCCO)C(=O)[C@@H]4C12 (stereo not given in full)
[1]
  composite z-score: 1.96
[2]
  composite z-score: -0.285
[3]
  composite z-score: 0.672
[4]
  z-score: -0.34 (inactive)
[5]
  composite z-score: -0.779
[6]
  composite z-score: 1.06
[7]
  composite z-score: -0.744
[8]
  composite z-score: -0.595
[9]
  composite z-score: -1.19
[10]
  composite z-score: 0.141

## CCN(CC)c1ccc(N2CC=CC34O[C@@H]5/C=C\CCCOC(=O)C5[C@H]3C(=O)N(C(CO)C(C)C)[C@@H]4C2=O)cc1 (stereo not given in full)
[1]
  composite z-score: 1.23
[2]
  composite z-score: -0.252
[3]
  composite z-score: -0.0922
[4]
  z-score: 0.167 (inactive)
[5]
  composite z-score: -0.711
[6]
  composite z-score: -0.748
[7]
  composite z-score: -1.05
[8]
  composite z-score: -0.8
[9]
  composite z-score: -0.681
[10]
  composite z-score: 1.11

## Cc1ccc(S[C@]2(C(=O)NC3CC3)CC(=O)N(Cc3ccccc3)[C@@H]2c2ccc(CO)cc2)cc1
[1]
  composite z-score: 0.325
[2]
  composite z-score: 0.224
[3]
  composite z-score: 0.892
[4]
  z-score: -0.61 (inactive)
[5]
  composite z-score: -0.829
[6]
  composite z-score: -0.414
[7]
  composite z-score: -0.679
[8]
  composite z-score: -0.217
[9]
  composite z-score: 0.539
[10]
  composite z-score: 0.194

## [N-]=[N+]=NCc1ccccc1[C@H]1OC(c2ccc(OCCCO)cc2)=N[C@@]1(CCS(=O)(=O)c1ccccc1)C(=O)N1CCOCC1
[1]
  composite z-score: 1.26
[2]
  composite z-score: 1.19
[3]
  composite z-score: 1.31
[4]
  z-score: -0.0598 (inactive)
[5]
  composite z-score: 1.17
[6]
  composite z-score: 0.239
[7]
  composite z-score: 0.267
[8]
  composite z-score: 1.13
[9]
  composite z-score: -0.0445
[10]
  composite z-score: 1

## [N-]=[N+]=NCc1ccccc1C[C@]1(C(=O)NCCN2CCOCC2)N=C(c2ccc(OCCCO)cc2)O[C@H]1c1ccccc1N=[N+]=[N-]
[1]
  composite z-score: 0.8
[2]
  composite z-score: 0.838
[3]
  composite z-score: 1.11
[4]
  z-score: -0.947 (inactive)
[5]
  composite z-score: 0.636
[6]
  composite z-score: 1.15
[7]
  composite z-score: 0.294
[8]
  composite z-score: 0.504
[9]
  composite z-score: -0.233
[10]
  composite z-score: 0.819

## C=CCC(OC(C)=O)[C@@H]1[C@@H](N(Cc2cccc3ccccc23)C(=O)c2cccc3ccccc23)c2cc(OCCCO)ccc2N1C(=O)c1ccc2ccccc2n1 (stereo not given in full)
[1]
  composite z-score: -0.0758
[2]
  composite z-score: -0.095
[3]
  composite z-score: 0.181
[4]
  z-score: -0.202 (inactive)
[5]
  composite z-score: 0.635
[6]
  composite z-score: 0.0702
[7]
  composite z-score: -0.0538
[8]
  composite z-score: 0.256
[9]
  composite z-score: -0.501
[10]
  composite z-score: 1.45

## COC(=O)C[C@H]1O[C@]2(C(=O)N(Cc3ccccc3)c3ccc(NC(C)=O)cc32)[C@@H](C)[C@@H]1[Si](C)(C)c1ccc(OC)cc1
[1]
  composite z-score: 0.407
[2]
  composite z-score: -0.097
[3]
  composite z-score: -0.362
[4]
  z-score: -0.703 (inactive)
[5]
  composite z-score: 0.802
[6]
  composite z-score: 0.985
[7]
  composite z-score: 0.474
[8]
  composite z-score: 0.719
[9]
  composite z-score: 0.599
[10]
  composite z-score: 0.25

## COCCOC(=O)N1C(=O)[C@@]2(c3cc(C#CC4(O)CCCCCC4)ccc31)[C@H](C(=O)N1CCCCCCC1)[C@H]1C(=O)O[C@H](c3ccccc3)[C@H](c3ccccc3)N1[C@@H]2c1ccccc1OCCO
[1]
  composite z-score: 1.6
[2]
  composite z-score: 1.56
[3]
  composite z-score: 1.44
[4]
  z-score: 0.0811 (inactive)
[5]
  composite z-score: 0.933
[6]
  composite z-score: 1.32
[7]
  composite z-score: 0.75
[8]
  composite z-score: 1.46
[9]
  composite z-score: 1.18
[10]
  composite z-score: 1.63

## C=C(COC)C(=O)CC[C@@H](OC(=O)c1cccnc1)c1ccc(CO)o1
[1]
  composite z-score: 0.691
[2]
  composite z-score: -0.2
[3]
  composite z-score: -0.237
[4]
  z-score: 1.86 (inactive)
[5]
  composite z-score: 0.0396
[6]
  composite z-score: 0.457
[7]
  composite z-score: 0.182
[8]
  composite z-score: 0.916
[9]
  composite z-score: 0.611
[10]
  composite z-score: 1.58

## COCC1=C2[C@@H](CCc3ccccc3)OB(O)C[C@@H]2[C@@H]2C(=O)N(Cc3ccccc3)C(=O)[C@@H]2C1
[1]
  composite z-score: 0.174
[2]
  composite z-score: -0.143
[3]
  composite z-score: -0.188
[4]
  z-score: 0.161 (inactive)
[5]
  composite z-score: 0.628
[6]
  composite z-score: 0.197
[7]
  composite z-score: 0.388
[8]
  composite z-score: 0.191
[9]
  composite z-score: 0.249
[10]
  composite z-score: 0.728

## O=C(O)[C@@]1(Cc2ccccc2)N=C(c2ccc(OCCCO)cc2)O[C@H]1c1ccccc1
[1]
  composite z-score: 1.03
[2]
  composite z-score: 0.116
[3]
  composite z-score: 0.614
[4]
  z-score: -0.674 (inactive)
[5]
  composite z-score: 0.252
[6]
  composite z-score: -0.11
[7]
  composite z-score: -1.02
[8]
  composite z-score: 0.0206
[9]
  composite z-score: -0.872
[10]
  composite z-score: 0.779

— PubChem BioAssay
